Screening results as filed in PubChem.
POLI inh: qHTS for Inhibitors of Polymerase Iota | DNA polymerase iota (Homo sapiens), Q9UNA4 | Pol iota fluorescent replication assay, 10 min | Potency, µM (highest dose often 115 µM), for inactives: top-dose activity, negative = inhibition, usual class: inhibitors | 1% of 390,000 active | AID 588590, 2011; also: potency is read from the fitted curve at half-maximal effect
Target sequence (Q9UNA4 whole entry, looked up): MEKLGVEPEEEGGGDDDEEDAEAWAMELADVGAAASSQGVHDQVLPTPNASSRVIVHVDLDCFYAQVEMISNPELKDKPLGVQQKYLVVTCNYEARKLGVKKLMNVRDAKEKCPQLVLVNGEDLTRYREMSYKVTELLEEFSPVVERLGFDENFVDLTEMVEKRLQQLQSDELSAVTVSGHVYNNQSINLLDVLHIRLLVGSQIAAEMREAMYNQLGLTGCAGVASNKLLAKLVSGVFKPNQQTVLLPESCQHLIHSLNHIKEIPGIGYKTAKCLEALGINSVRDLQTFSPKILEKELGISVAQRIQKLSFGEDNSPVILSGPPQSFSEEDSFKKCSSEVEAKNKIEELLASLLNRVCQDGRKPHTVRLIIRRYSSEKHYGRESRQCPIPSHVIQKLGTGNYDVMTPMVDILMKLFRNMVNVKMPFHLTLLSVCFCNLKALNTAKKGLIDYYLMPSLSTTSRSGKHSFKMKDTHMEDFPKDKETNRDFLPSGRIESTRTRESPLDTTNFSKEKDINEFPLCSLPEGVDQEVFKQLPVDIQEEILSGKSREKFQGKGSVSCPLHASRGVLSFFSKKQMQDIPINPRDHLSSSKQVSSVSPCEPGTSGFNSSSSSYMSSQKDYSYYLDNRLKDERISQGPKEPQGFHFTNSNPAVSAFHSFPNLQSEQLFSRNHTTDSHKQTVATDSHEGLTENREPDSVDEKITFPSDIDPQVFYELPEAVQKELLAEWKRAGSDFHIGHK
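Fluorescent replication assay read twice, at 0 min and 10 min after adding 50 nM (final) substrate. Enzyme (10 nM) and compounds were first incubated 15 min at room temperature; enzyme-free buffer wells were negative controls.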
WRN inhibitor: qHTS for Inhibitors of WRN Helicase | 0.46% of 360,000 active | AID 651768, 2012 | WRN helicase unwinding, fluorescent forked duplex, kinetic | Potency, µM (highest dose often 114 µM), without a hit: at the highest dose activity change, negative = inhibition, most hits filed as inhibitors; also: potency is read from the fitted curve at half-maximal effect; % is scaled to controls: 0 for no effect and ±100 for the full control effect; nearly all actives have a fitted effect of over 55% in size
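WRN at 20 nM final preincubated with compound 15 min at room temperature; reaction started with 100 nM fluorophore/quencher forked duplex oligonucleotide and 2 mM ATP final. Unwinding followed kinetically by red fluorescence (ex 525, em 598 nm).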
POLB inh: qHTS Assay for Inhibitors of DNA Polymerase Beta; Potency, µM (series often up to 114 µM), for the others: at the highest dose activity change, negative = inhibition, usual class: inhibitors; P06746; 1.3% of 340,000 active; Pol beta primer extension/strand displacement, fluorescence kinetic; also: potency is read from the fitted curve at half-maximal effect; % is scaled to controls: 0 for no effect and ±100 for the full control effect
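Homogeneous kinetic assay of primer extension and strand displacement by 10 nM Pol beta, preincubated 15 min at room temperature with compound before 50 nM substrate (final) was added. Read at 0 and 10 min; four-parameter Hill fit.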
PI5P4K alpha inh: qHTS for Inhibitors of phosphatidylinositol 5-phosphate 4-kinase (PI5P4K) | Phosphatidylinositol 5-phosphate 4-kinase type-2 alpha (Homo sapiens), P48426 | PI5P4Kalpha enzyme, ADP-Glo luminescence, 60 min; hits give low values | max response, % | 1.2% of 330,000 active | AID 652105, 2013; active = max response of -50% or lower; inconclusive = between -30% and -50%; inactive = -30% or higher; also: value at the top dose of about 77 µM; % is scaled to controls: 0 for no effect and ±100 for the full control effect
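Human PI5P4Kalpha with substrate in 0.038 M HEPES pH 7.4, 0.28 mM EGTA, 0.1% CHAPS, 5% DMSO; reaction started with 5 microM ATP (final), 60 min at room temperature. ADP formed read by ADP-Glo luminescence.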
Pol kappa inh-1: qHTS for Inhibitors of Polymerase Kappa; DNA polymerase kappa (Homo sapiens), Q9UBT6; purified Pol kappa, fluorescent DNA synthesis assay, 10 min; Potency, µM (titrated, usually from 107 µM), without a hit: at the highest dose activity, negative = inhibition, most hits filed as inhibitors; 0.53% of 400,000 active; AID 588579, 2011; also: potency is read from the fitted curve at half-maximal effect; % is scaled to controls: 0 for no effect and ±100 for the full control effect
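10 nM Pol kappa was preincubated with compounds for 15 min at room temperature. Reaction started with 50 nM (final) substrate. Fluorescence read kinetically at 0 and 10 min.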
Pol eta inh-1: qHTS for Inhibitors of Polymerase Eta; recombinant Pol eta, fluorescent DNA replication assay; AID 588591, 2011; 1.2% of 390,000 active; Potency, µM (series often up to 114 µM), for the others: top-dose activity change, negative = inhibition, hits mostly inhibitors; DNA polymerase eta (Homo sapiens), Q9Y253; also: potency is read from the fitted curve at half-maximal effect; % is scaled to controls: 0 for no effect and ±100 for the full control effect
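Pol eta at 10 nM preincubated with compounds 15 min at room temperature; reaction started with fluorescent substrate (50 nM final) and read kinetically at 0 and 10 min.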
GALK inh confirm: Confirmation Assay for Inhibitors of Human Galactokinase (GALK); shares compounds with Pol eta inh-1; purified GALK, Kinase-Glo ATP depletion luminescence; Potency, µM (doses to about 115 µM), without a hit: at the highest dose activity, negative = inhibition, hits mostly inhibitors; 70% of 150 active
Redox cycling: Confirmatory Assay for Inhibitors of Human Galactokinase (GALK): Phenol-HRP redox assay counterscreen. Phenol red-HRP H2O2 redox cycling, absorbance 600 nm. shares compounds with Pol eta inh-1. 40% of 150 active. Potency, µM (top dose mostly 115 µM), without a hit: at the top dose activity change, negative = H2O2 signal, usual class: inhibitors
HEK293 tox: Secondary Assay for Inhibitors of Human Galactokinase (GALK): HEK-293 Cell Viability Assay; HEK-293 viability, ATP luminescence (CellTiter-Glo), 24/48 h; shares compounds with Pol eta inh-1; Potency, µM (highest dose often 46.1 µM), for the others: top-dose activity change, negative = cytotoxicity, most hits filed as inhibitors; 10% of 170 active; also: potency is read from the fitted curve at half-maximal effect; % is scaled to controls: 0 for no effect and ±100 for the full control effect
Pol kappa inh-2: qHTS for Inhibitors of Polymerase Kappa: Confirmatory Assay for Cherry-picked Compounds; Potency, µM, most hits filed as inhibitors; AID 720501, 2013; purified Pol-kappa, fluorescent strand-displacement substrate; shares compounds with Pol eta inh-1; 76% of 920 active; also: potency is read from the fitted curve at half-maximal effect
Pol eta inh-2: qHTS for Inhibitors of Polymerase Eta: Confirmatory Assay for Cherry-picked Compounds. AID 720502, 2013. Potency, µM, hits mostly inhibitors. Pol eta primer extension, TAMRA/BHQ fluorescence, 10 min. shares compounds with Pol eta inh-1. 64% of 2,600 active; also: potency is read from the fitted curve at half-maximal effect
* marks the source's active call; other numbers are inactive results; u = inconclusive; x = not tested or not shown; [ ] = remark or other dose. Only some compounds are listed: those with a hit (about 2.8% of all), similar ones and a draw of the others. Unless noted, calls follow the shape of the dose curve; as a rule, active = well fitted curve in the direction sought with a large enough effect; inconclusive = small, poorly fitted or top-dose-only effect, or another doubt; inactive = no such curve, though single readings can be large; an effect the other way counts as inactive or inconclusive.

SMILES	POLI inh	WRN inhibitor	POLB inh	PI5P4K alpha inh	Pol kappa inh-1	Pol eta inh-1	Pol eta inh-2	others
COc1cc(C(=O)NCCSc2ccccc2)cc(OC)c1OC	-22.2%	4.4%	0.7%	-1.1	-4.2%	-10.8%	x
COc1ccc(Nc2cc(C(=O)NCCCN3CCN(c4ccc(OC)cc4)CC3)c3ccccc3n2)cc1	-13.4%	x	-13.7%	x	-0.6%[60.1 µM]	-19.0%	x
O=C1/C(=C\c2ccco2)SC(=S)N1C1CCS(=O)(=O)C1 (stereo unspecified)	20µM*	-28.4%	39.8µM*	u	u	u	u
CCS(=O)(=O)C1=NSC2=NC(=O)/C(=C\c3ccc(OS(=O)(=O)c4ccccc4)c(OC)c3)C(=N)N21	-13.5%	-21.3%	u	-66.6*	-6.6%	39.8µM*	x	GALK inh confirm=47.3µM*;Redox cycling=10.9%;HEK293 tox=-5.0%
O=C(O)c1cnn(-c2ccccc2)c1-c1ccncc1	u	-1.4%[11.6 µM]	u	-3.8	u	22.4µM*	60.1*	Pol kappa inh-2=18.9*
CCOc1ccccc1C(C(=O)NC1CCCCC1)N(C(=O)c1csnn1)C1CC1 (stereo unspecified)	15.4%	5.0%	2.6%	-3.9	-9.8%	-8.5%	x
Cc1oc(=O)oc1CN1CCN(c2cc3c(cc2F)c(=O)c(C(=O)O)c2n3C(C)S2)CC1 (stereo unspecified)	x	x	x	x	1.4%[60.1 µM]	x	x
CCOc1ccccc1NC(=O)CN1C(=O)C2(SCC(=O)N2c2ccc(C)cc2)c2ccccc21 (stereo unspecified)	-19.8%	x	-0.8%	x	-11.4%	-4.4%	x
Cn1c(=O)oc2cc(S(=O)(=O)Nc3cccc(C(=O)O)c3)ccc21	7.2%	13.0%	9.9%	x	-1.9%	-20.6%	x
CCC(=O)N1CCc2cc(Br)cc(S(=O)(=O)CCC(=O)NCCc3ccccc3Cl)c21	-14.6%	x	u	x	-18.9%	u	75.7*	Pol kappa inh-2=33.6*
O=C(Nc1nnc(-c2ccco2)s1)C1CCCCC1	-1.1%	-2.9%	-12.3%	-0.7	3.7%	u	x
CC(Oc1cccc([N+](=O)[O-])c1)C(=O)NCCC1=CCCCC1 (stereo unspecified)	-11.1%	-3.1%	x	7.1	-11.2%	-12.9%	x
Cc1ccc(NC(=O)CSc2nnc(Cc3cccn3C)n2-c2ccc(F)cc2)cc1	-13.3%	-1.5%	27.0%	-14.7	3.0%	-11.1%	x
O=[N+]([O-])c1ccc2c(c1)N([O-])C1(CCCCC1)[N+]2=O	11.2µM*	u	-1.7%	-50.8*	u	22.4µM*	84.9*
COC(=O)c1c(NC(=O)C2CC=CCC2C(=O)O)sc(C)c1C (stereo unspecified)	29.7%	-2.8%	5.1%	x	4.9%	-9.4%	x
CCCN(CCC)S(=O)(=O)c1ccc(NC(=O)Cc2cccs2)cc1	u	-20.0%[57.1 µM]	u	x	-35.9%	u	75.7*
COC(=O)c1ccc(NS(=O)(=O)c2ccc3[nH]c(=O)oc3c2)cc1	44.7µM*	5.0%[11.6 µM]	35.5µM*	-7.9	u	25.1µM*	u
COc1ccc(CC(=O)NCc2nc(-c3ccccc3)no2)cc1	37.0%	-1.9%	-15.8%	1.7	7.6%	-6.5%	x
COc1cc(/C=C2\C(=N)N3N=C(S(C)(=O)=O)SC3=NC2=O)ccc1OS(=O)(=O)c1ccccc1	x	x	u	x	x	x	x	GALK inh confirm=37.5µM*;Redox cycling=0.9%;HEK293 tox=-9.8%
COCCNC(=O)c1cc2ncc(Br)cn2n1	-5.8%	0.7%	23.3%	x	0.0%	-8.6%	x
COc1ccc(OC)c2c(=O)cc(C(=O)O)[nH]c12	158.7%	-26.2%	-26.5%	-11.8	-1.0%	-9.9%	x
COC(=O)c1ccc2cc(OC)c(OC)cc2c1	x	-8.5%	x	0.8	x	-1.9%	x
Cc1ccc(N2C(=O)C3C(C2=O)N2CCCN2C3c2ccccc2)cc1C (stereo unspecified)	55.4%	1.1%	-8.0%	-7.3	-10.0%	-22.2%	x
NC(=O)[C@@H]1CCCNc2c(I)cc([N+](=O)[O-])cc2C(=O)N[C@@H](CCC(=O)O)C(=O)N[C@@H](CO)C(=O)N1	4.5%	-4.5%	4.5%	5.3	9.2%	-3.0%	x
CCOC(=O)C1=C(O)/C(=C/c2ccc(-c3ccccc3C(=O)O)o2)SC1=Nc1ccc(OC)cc1	u	u	u	-54.7*	-40.2%	10µM*	42.6*
SMILES	POLI inh	WRN inhibitor	POLB inh	PI5P4K alpha inh	Pol kappa inh-1	Pol eta inh-1	Pol eta inh-2	others
Cc1nc(NCC(=O)c2c[nH]c3ccccc23)sc1C	0.2%	x	x	x	-11.3%	x	x
Cc1oc(C(=O)O)cc1CSCc1cc(C(=O)O)c(C)o1	u	u	22.4µM*	-18.2	u	3.16µM*	26.9*
CCOc1cc(/C=C2\SC(=O)N(CC(=O)Nc3ccccc3F)C2=O)cc([N+](=O)[O-])c1O	11.2µM*	-7.4%[57.1 µM]	-6.3%	-54.8*	-19.6%	u	x	Pol kappa inh-2=u
Cc1ccc2c(=O)cc(C(=O)Nc3ccc(S(=O)(=O)Nc4onc(C)c4C)cc3)oc2c1C	u	x	2.8%	x	3.9%	-0.4%	x
COc1ccc(CCNC(=O)COC(=O)c2ccc([N+](=O)[O-])o2)cc1	u	-15.4%	x	-8.5	-9.1%	u	x
CCOC(=O)CSc1nc2cc(OC)c(OC)cc2c2nc(-c3ccccc3)nn12	3.9%	x	27.3%	x	-8.6%	2.4%	x
